Our source for the activity change, less the hit threshold values is PubChem BioAssay AID1942 (Johns Hopkins Ion Channel Center, 2009).

The campaign covered roughly 2,400 compounds. About 580 (24%) were called active. A selection follows. Unmarked numbers belong to inactive results.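 How the source made its calls: active means activity change at or above the mean plus 3 SD of buffer wells without dofetilide, per plate; inactive means the rest.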

The test deals with Potassium voltage-gated channel subfamily KQT member 2 (Rattus norvegicus) (UniProt O88943). Put plainly: rat KCNQ2 channel activation by compounds alone, confirmation, counter-screen for hERG block protector project, cell-based, CHO, FluxOR thallium flux (AID 1942).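 Further: normalized value minus buffer-control mean plus three SD of buffer wells.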 Conditions: CHO-KCNQ2 cells, FluxOR thallium flux fluorescence; at 10 µM; active compounds read high. (The purpose of a counterscreen is to sort out artefacts and off-target activity.)
Chain of Potassium voltage-gated channel subfamily KQT member 2 (Rattus norvegicus) (O88943 whole entry, looked up): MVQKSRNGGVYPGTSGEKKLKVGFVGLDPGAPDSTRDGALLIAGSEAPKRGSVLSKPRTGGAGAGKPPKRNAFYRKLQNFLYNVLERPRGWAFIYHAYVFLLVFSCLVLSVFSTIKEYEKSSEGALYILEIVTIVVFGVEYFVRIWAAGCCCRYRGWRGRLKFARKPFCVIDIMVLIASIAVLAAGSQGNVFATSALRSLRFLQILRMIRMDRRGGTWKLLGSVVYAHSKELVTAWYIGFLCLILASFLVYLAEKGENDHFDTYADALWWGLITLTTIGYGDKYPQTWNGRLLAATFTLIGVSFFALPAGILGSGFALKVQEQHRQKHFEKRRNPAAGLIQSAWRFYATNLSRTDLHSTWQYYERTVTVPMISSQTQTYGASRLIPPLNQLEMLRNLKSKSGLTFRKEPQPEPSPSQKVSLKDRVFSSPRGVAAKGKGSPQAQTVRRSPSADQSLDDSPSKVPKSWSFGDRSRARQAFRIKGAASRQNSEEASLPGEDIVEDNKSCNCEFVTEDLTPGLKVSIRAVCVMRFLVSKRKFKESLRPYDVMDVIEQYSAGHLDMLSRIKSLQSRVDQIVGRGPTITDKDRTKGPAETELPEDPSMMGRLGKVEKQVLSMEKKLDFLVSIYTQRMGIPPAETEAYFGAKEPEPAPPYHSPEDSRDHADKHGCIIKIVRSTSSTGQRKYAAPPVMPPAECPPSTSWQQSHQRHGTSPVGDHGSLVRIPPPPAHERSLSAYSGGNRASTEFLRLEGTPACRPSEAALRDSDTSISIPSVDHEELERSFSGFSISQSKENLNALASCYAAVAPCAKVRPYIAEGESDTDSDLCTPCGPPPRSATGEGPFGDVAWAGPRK
Turning to `Cc1ccc2c(c1)N(CCC(=O)NCc1cccnc1)C(=O)CO2`, the activity change, less the hit threshold is -10.8%.
The figure for `O=C(NCCCN1CCOCC1)c1ccc(CS(=O)(=O)Cc2ccccc2Cl)o1` is -26.5%; for `O=C(CCNC(=O)C1CCN(S(=O)(=O)c2ccc(F)cc2)CC1)NCc1ccc(Cl)cc1` it is -18.1%; for `O=c1c([N+](=O)[O-])c(N2CCCCC2)c2ccccc2n1-c1ccccc1` it is -20.7%.
The figure for `Oc1c(N=NC(=S)Nc2ccccc2F)c2ccccc2n1Cc1ccccc1` is -9.8%.
In the case of `O=C1NC(=S)/C(=C\c2ccc(-c3ccccc3Cl)o2)S1` it was -18.7%.
In the case of `CCn1cc(C(=O)NCCN(C)C)c(=O)c2cc(F)c(N3CCN(C)CC3)cc21`, the activity change, less the hit threshold was -23.9%.
The figure for `CSC(=S)N/N=C/c1ccccc1` is 48% (active); for `COCCCn1c(=S)[nH]c2c(sc3ccccc32)c1=O` it is -11.4%.
The figure for `CCc1nnc(NC(=O)CSc2nc(-c3ccccc3)cc(-c3ccc(OC)cc3)c2C#N)s1` is -24.2%.
The figure for `Cc1cc(N2C(=O)C(O)=C(C(=O)c3cccs3)C2c2ccccc2)no1` (stereo unspecified) is -22.8%; for `Cc1ccc(OCC(=O)NC(=S)Nc2ccc(Br)cn2)cc1C` it is -11.2%.
As to `CC(C)(C)NC(=O)C(=O)NNC(=O)COc1ccc(Br)cc1`, the activity change, less the hit threshold was 41.1% (active).
In the case of `Cc1ccc(/C=N/NC(=O)c2cc(C)oc2C)o1` it was -17.8%.
In the case of `O=C(NCC1CCCO1)c1ccc2c(=O)n(Cc3ccco3)c(SCC(=O)N3CCCC3)nc2c1` (stereo unspecified) it was 3.2% (active); in that of `Oc1ccc(N2CCN(C(c3cccnc3)c3nnnn3Cc3ccccc3)CC2)cc1` (stereo unspecified), -10.2%.
In the case of `Cc1ccc2nc(-c3ccccn3)cc(C(=O)NC3CCN(C)CC3)c2c1` it was -23.8%; in that of `CS(=O)(=O)N(CCc1ccccc1)CC(=O)N1CCN(c2ccc(F)cc2)CC1`, -26.1%; in that of `CCCCNC(=O)CC(NS(=O)(=O)c1ccc(C)cc1)c1ccco1` (stereo unspecified), -14.3%.
With `COc1ccccc1C(=O)NC(=S)NNC(=O)c1sc2ccccc2c1Cl`, the activity change, less the hit threshold was 77% (active).
In the case of `O=C(NC(=S)N(CC1CCC1)CC1CCCO1)c1cccc([N+](=O)[O-])c1` (stereo unspecified) it was 39.6% (active); in that of `O=C(O)c1cccc2cc(-c3ccccc3)oc(=O)c12`, -17.7%; in that of `COc1ccc(OC(=O)Cc2cccc3ccccc23)cc1`, -8.5%.
`COc1ccc(C(=O)NNC(=O)C(=O)NC2CCCCC2)cc1`: the activity change, less the hit threshold was -1.7%.
In the case of `O=C(Nc1cccnc1)c1ccc(COc2cc(Cl)ccc2Cl)o1` it was -20%; in that of `S=c1[nH]nc(-c2ccco2)n1/N=C/C(Cl)=C/c1ccccc1`, -17.6%; in that of `CC(=O)c1c(N)[nH]c(-c2ccccc2)nc1=S`, -0.2%.
For the compound `COc1cccc(C(=O)NNC(=O)C(=O)Nc2cccc(Cl)c2C)c1`, the activity change, less the hit threshold was 54.1% (active).
Turning to `CC(C)C(NC(=O)c1ccccc1)C(=O)N/N=C\c1ccco1` (stereo unspecified), the activity change, less the hit threshold is -20.2%.
In the case of `Cc1ccc2[nH]c(C(=O)O)c(-c3ccccc3)c2c1` it was -8.1%; in that of `COc1ccc(N2CCN(C(=S)Nc3cccc(OC)c3)CC2)cc1`, -8.3%.
The figure for `COc1ccc(-c2csc(NC(=S)NC(=O)c3ccco3)n2)cc1Br` is -3.7%; for `CO/N=C(\CCC(=O)O)c1cccs1` it is -9.3%.
Consider `CCc1nc(C)ccc1OCC(=O)N1CCc2c([nH]c3ccccc23)C1c1ccccn1` (stereo unspecified), for which the activity change, less the hit threshold is -18.2%.
The figure for `CCCOc1ccc(C(=O)NNC(=S)NC(=O)c2ccco2)cc1` is -27.6%.
In the case of `CCCN(CC(=O)Nc1ccccc1C)C(=O)CCl`, the activity change, less the hit threshold was -25.4%.
For `O=C(O)CSCc1c(F)cccc1Cl`, the activity change, less the hit threshold is -31.3%.
The figure for `Nc1ccc(C(=O)OCC(=O)N2CCN(C(=O)c3ccco3)CC2)cc1[N+](=O)[O-]` is -23.4%; for `CC(=O)c1c(C)c2c(n1CCN(C)C)CCCC2` it is -11.1%.
Turning to `O=C(NC(=S)Nc1ccccc1)c1cc(-c2ccccc2)nc2ccccc12`, the activity change, less the hit threshold was -5.5%.
As to `O=C(CCSCCc1ccccn1)Nc1cccc([N+](=O)[O-])c1`, the activity change, less the hit threshold is -11.2%.
In the case of `CCOC(=O)c1c(/N=C/C2=C(O)CCCC2=O)sc2c1CCCC2` it was -20.8%.
Regarding `Cc1ccc(CCNC(=O)c2cccc(NC3=NC4CS(=O)(=O)CC4S3)c2)cc1` (stereo unspecified), the activity change, less the hit threshold is -10.3%.
In the case of `Cc1ccc(NC(=O)CN2C(=O)S/C(=C/c3ccc(-c4cc(C(=O)O)ccc4C)o3)C2=O)cc1C` it was -24.7%.
The figure for `CCOc1cc(N2CCCC2)ccc1[N+](=O)[O-]` is -13.1%; for `O=C(O)CN1C(=O)c2ccc(Oc3ccc4c(c3)C(=O)N(CC(=O)O)C4=O)cc2C1=O` it is -11.1%.
For `O=C(CN1C(=O)c2cccc3cccc1c23)Nc1cccnc1`, the activity change, less the hit threshold is -28.6%.
Turning to `O=c1[nH]c2ccccc2nc1C(F)(F)C(F)F`, the activity change, less the hit threshold was -16.2%.
In the case of `COc1ccc(C(=O)NC(=S)N(C)C2CCCCC2)cc1Br` it was 0.5% (active); in that of `Cc1ccc(C(=O)CC(=O)COc2ccc(Cl)cc2C)cc1`, -1.4%; in that of `CCn1c(SCC(N)=O)nc2sc3c(c2c1=O)CCCC3`, 31.2% (active).
With `O=C1N2CCSC2=NC1(NS(=O)(=O)c1ccccc1)C(F)(F)F` (stereo unspecified), the activity change, less the hit threshold was -12%.
In the case of `CCCCCC(=O)NNC(=S)NC(=O)c1ccc([N+](=O)[O-])cc1` it was -31.9%.
Consider `Cc1ccc2oc3c(c(=O)c2c1)C(c1cccs1)N(CCCN(C)C)C3=O` (stereo unspecified), for which the activity change, less the hit threshold was 7.1% (active).
The figure for `Cc1cc(=O)[nH]c(N/N=C2/CCCC/C2=C\c2ccccc2)n1` is -11.4%.
On to `COCCNC(=O)C(=O)N/N=C/c1ccc(C(=O)OC)cc1`, for which the activity change, less the hit threshold was -24.8%.
The figure for `CC(=O)Oc1c(-c2ccco2)oc2ccccc2c1=O` is 6.8% (active); for `C=C(C)CNC(=S)Nc1nc2c(cc1C(=O)OCC)CCCC2` it is -9.5%; for `CCc1nccn1S(=O)(=O)c1ccc2ccc(C)cc2c1` it is -8.3%.
The figure for `N#Cc1c(N)c(C(=O)c2ccccc2)n2ccccc12` is -16.1%; for `CC1CC(OCC(O)C[N+]2(C)CCOCC2)CC(C)(C)C1` (stereo unspecified) it is -21.6%.
